The source of these data is paper PMC4336329 (PLoS ONE, 2015).

Out of some 310,000 compounds screened, about 14,000 (4.5%) showed an effect of 50% or more. The effect is printed as a negative number. The entries come from a sample that favours strong results as a whole.
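Note: peak tail current of the secondary pulse compared with the same well before compound.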

The target of this test is human ether-à-go-go-related gene (hERG) potassium channel (human, UniProt Q12809). As to the kind of experiment: primary screen, population patch clamp on CHO cells stably expressing hERG; higher = less effect of the substance.
Chain of human ether-à-go-go-related gene (hERG) potassium channel (Q12809 whole entry, looked up): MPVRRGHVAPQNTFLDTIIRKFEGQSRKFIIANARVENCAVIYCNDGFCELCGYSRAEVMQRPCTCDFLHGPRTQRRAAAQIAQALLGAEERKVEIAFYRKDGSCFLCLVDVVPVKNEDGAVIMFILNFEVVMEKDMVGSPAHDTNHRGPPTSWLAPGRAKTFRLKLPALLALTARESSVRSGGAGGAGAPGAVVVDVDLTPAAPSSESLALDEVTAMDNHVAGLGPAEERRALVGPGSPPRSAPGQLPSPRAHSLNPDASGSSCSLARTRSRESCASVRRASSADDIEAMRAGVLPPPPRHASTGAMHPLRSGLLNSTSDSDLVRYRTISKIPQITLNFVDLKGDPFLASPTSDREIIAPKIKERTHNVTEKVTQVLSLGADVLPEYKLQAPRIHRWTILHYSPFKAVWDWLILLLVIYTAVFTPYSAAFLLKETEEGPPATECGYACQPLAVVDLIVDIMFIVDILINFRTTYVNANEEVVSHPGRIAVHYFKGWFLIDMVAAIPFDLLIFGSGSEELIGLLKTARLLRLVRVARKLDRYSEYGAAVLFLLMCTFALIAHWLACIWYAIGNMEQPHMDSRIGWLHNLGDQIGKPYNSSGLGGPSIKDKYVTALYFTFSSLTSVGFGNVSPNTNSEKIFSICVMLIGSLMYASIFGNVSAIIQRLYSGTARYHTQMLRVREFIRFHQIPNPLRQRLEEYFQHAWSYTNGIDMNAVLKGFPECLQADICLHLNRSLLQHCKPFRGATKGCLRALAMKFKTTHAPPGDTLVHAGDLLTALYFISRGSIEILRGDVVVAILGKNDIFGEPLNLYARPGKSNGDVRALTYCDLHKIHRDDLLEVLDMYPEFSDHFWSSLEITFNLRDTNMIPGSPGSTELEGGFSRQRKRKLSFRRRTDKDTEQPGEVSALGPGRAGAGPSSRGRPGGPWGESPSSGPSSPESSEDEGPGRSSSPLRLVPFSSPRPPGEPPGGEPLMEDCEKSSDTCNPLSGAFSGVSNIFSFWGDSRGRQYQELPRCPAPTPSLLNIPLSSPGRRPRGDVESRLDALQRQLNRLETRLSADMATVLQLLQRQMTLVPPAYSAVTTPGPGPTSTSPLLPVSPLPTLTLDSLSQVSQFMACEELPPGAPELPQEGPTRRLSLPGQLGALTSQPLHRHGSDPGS
As to `COc1ccc(-c2noc(CCC(N)=O)n2)cc1OC`, the “hERG current change (%, negative = inhibition) at 10uM” value is recorded as 3.66%.
For `Cc1ccc(OCCSc2nnc(-c3cccs3)n2C)cc1`, the “hERG current change (%, negative = inhibition) at 10uM” value is given as -37%.
Turning to `CC(C)(C)OC(=O)N1CCCN(C(=O)Nc2ccc(OC(F)(F)F)cc2)CC1`, the “hERG current change (%, negative = inhibition) at 10uM” value is given as -22.6%.
Take `COc1cc(C)c(CN2CCC(Cc3ccccc3)CC2)cc1C`: the “hERG current change (%, negative = inhibition) at 10uM” value stood at -45.3%.
As to `N#Cc1ccccc1S(=O)(=O)N1CCN(C(=O)c2ccc(-n3cncn3)c([N+](=O)[O-])c2)CC1`, the “hERG current change (%, negative = inhibition) at 10uM” value is -23.3%.
`CCC(C)NC(=S)N(CCc1ccccc1)Cc1cc2cc(OC)c(OC)cc2[nH]c1=O` (stereo not shown): the “hERG current change (%, negative = inhibition) at 10uM” value is -32.4%.
In the case of `Cc1ccccc1CSCC(=O)NCCSc1ccccn1`, the “hERG current change (%, negative = inhibition) at 10uM” value is recorded as -3.24%.
Turning to `CCOC(=O)c1cc(-c2cc(OC)c(OC)c(OC)c2)nc2c1c(=O)[nH]c(=O)n2Cc1ccccc1`, the “hERG current change (%, negative = inhibition) at 10uM” value is recorded as 1.34%.
As for `COc1ccc(C(=O)c2ccc([N+](=O)[O-])cc2Cl)cc1`, the figure is -16.2%.
As for `Cc1ccccc1NC(=O)C1CCCN(S(=O)(=O)c2ccc3c(c2)C(C)(C)C(=O)N3C)C1` (stereo not shown), the “hERG current change (%, negative = inhibition) at 10uM” value was 6.82%.
For the compound `CS(=O)(=O)Nc1cccc(C2=NN(C(=O)c3ccco3)C(c3cccs3)C2)c1` (stereo not shown), the “hERG current change (%, negative = inhibition) at 10uM” value is -59%.
For the compound `COCCCN1C(=O)c2ccccc2C1C(=O)NC1CCCCCC1` (stereo not shown), the “hERG current change (%, negative = inhibition) at 10uM” value is on record as -2.83%.
Consider `O=C(NC(=S)N1CCN(c2nc(-c3ccccc3)cs2)CC1)c1cncc(Br)c1`, for which the “hERG current change (%, negative = inhibition) at 10uM” value is 17%.
As for `CCCCC(CC)C(=O)Nc1ccc(C#N)cc1` (stereo not shown), the “hERG current change (%, negative = inhibition) at 10uM” value was -52.5%.
As for `Cc1ccc(F)cc1NC(=O)CN1CCN(c2ccccn2)CC1`, the figure is -35.2%.
In the case of `c1ccc(CCCN2CCN(c3ccccn3)CC2)cc1`, the “hERG current change (%, negative = inhibition) at 10uM” value is -51.7%.
The same measure for `CC(=O)N1CCN(c2ccc(NC(=O)c3ccccc3C)cc2)CC1`: -0.597%; for `O=C(c1ccccc1Br)N1CCC(c2nc3ccccc3s2)CC1`: -35.1%.
On to `O=C(COC(=O)c1ccc(O)cc1)Nc1ccc2[nH]c(=O)[nH]c2c1`, for which the “hERG current change (%, negative = inhibition) at 10uM” value was found to be 2.48%.
`CN1CCN(C(=O)/C=C/c2ccc([N+](=O)[O-])cc2)CC1`: the “hERG current change (%, negative = inhibition) at 10uM” value is -67%.
As to `CCOc1ccc2nc(NC(=O)Cn3cnc4c3c(=O)n(C)c(=O)n4C)sc2c1`, the “hERG current change (%, negative = inhibition) at 10uM” value was found to be -41.9%.
Take `O=C(Nc1ccccc1N1CCN(C(=O)c2ccccc2)CC1)c1ccc(Br)o1`: the “hERG current change (%, negative = inhibition) at 10uM” value is listed as -63.5%.
Consider `Cn1nnc2cc(C(=O)Nc3ccc(Cl)cc3)ccc21`, for which the “hERG current change (%, negative = inhibition) at 10uM” value is -3.78%.
As for `CCN(CCCNC(=O)C1CCN(S(=O)(=O)CC)CC1)c1cccc(C)c1`, the figure is -40.4%.
The same measure for `O=C(NCCn1cccn1)C1CCC(=O)N(CCc2ccc(Cl)cc2)C1` (stereo not shown): 5.51%; for `COc1ccc(CNCCC(c2ccc(OC(C)C)cc2)C(C)C)cc1OC` (stereo not shown): -74.5%.
As for `CCOC(=O)C1CCCN(CCC(=O)Nc2ccc3c(c2)CCC3)C1` (stereo not shown), the figure is -50.4%.
With `Cc1ccc(S(=O)(=O)NNC(=S)Nc2ccccc2)cc1`, the “hERG current change (%, negative = inhibition) at 10uM” value was found to be 3.05%.
As for `Cc1cccc(OCC(O)CN2CCN(CCN3C(=O)c4cccc5cccc(c45)C3=O)CC2)c1C` (stereo not shown), the figure is -35.7%; as for `CCOC(=O)C(C)On1c(-c2ccc(Cl)cc2)nc2ccc([N+](=O)[O-])cc21` (stereo not shown), -20.4%; as for `S=C(NCc1ccc(Cl)cc1)N1CCN(c2ccccn2)CC1`, -23.9%.
Take `Cc1ccc(-n2nc3c(=O)n(C(C)C(=O)NCc4ccccc4Cl)nc(C)c3c2C)cc1` (stereo not shown): the “hERG current change (%, negative = inhibition) at 10uM” value turned out to be -35.5%.
As for `Cc1ccc(C(=O)N/C(=C\c2cccs2)C(=O)N2CCN(C)CC2)cc1C`, the “hERG current change (%, negative = inhibition) at 10uM” value was -70.6%.
Consider `Cl.O=C(NCC(c1cccs1)N1CCOCC1)c1ccc(Cl)s1` (stereo not shown), for which the “hERG current change (%, negative = inhibition) at 10uM” value is recorded as -21.6%.
For `CCN1CCCC1Cn1cnc2c([nH]c3ccc(Cl)cc32)c1=O` (stereo not shown), the “hERG current change (%, negative = inhibition) at 10uM” value is reported as -76.5%.
Regarding `O=C(Nc1cc([N+](=O)[O-])ccc1N1CCCC1)c1ccco1`, the “hERG current change (%, negative = inhibition) at 10uM” value was -34.5%.
As to `CCCN(CCC)C(=O)c1oc2ccccc2c1NC(=O)Cc1cccc(OC)c1`, the “hERG current change (%, negative = inhibition) at 10uM” value was 4.67%.
On to `CCNC(=O)CSc1nc(-c2ccccc2)cs1`, for which the “hERG current change (%, negative = inhibition) at 10uM” value is -4.81%.
The same measure for `O=C1CCC(=O)N1OCCCOc1ccc2c(c1)CCC2`: 1.61%; for `CC(=O)/C=C(\C)Nc1ccc(-c2cnc(-c3ccccc3)o2)cc1`: -4.59%; for `COc1ccccc1-c1cc(C(=O)NC(C)c2ccccc2)no1` (stereo not shown): 9.56%.
On to `Cc1ccc(C(=O)N2CCc3ccccc32)cc1`, for which the “hERG current change (%, negative = inhibition) at 10uM” value was -7.42%.
Take `CN1CCN(C(CNC(=O)Nc2ccc(Cl)cc2)c2ccc(F)cc2)CC1` (stereo not shown): the “hERG current change (%, negative = inhibition) at 10uM” value is listed as -56.3%.
In the case of `Cn1c(-c2ccc(F)cc2)cnc1NCc1ccc(F)cc1`, the “hERG current change (%, negative = inhibition) at 10uM” value is listed as -40.7%.
Regarding `CC(C)CCNC(=O)c1cc(-c2cccs2)nc2ccccc12`, the “hERG current change (%, negative = inhibition) at 10uM” value is given as 5.1%.
With `CC(c1ccccc1)N1CC(C(=O)O)CC1=O` (stereo not shown), the “hERG current change (%, negative = inhibition) at 10uM” value was 10.7%.
On to `CCOC(=O)c1c(NC(=S)NCc2ccccc2)sc2c1CCN(C(=O)OCC)C2`, for which the “hERG current change (%, negative = inhibition) at 10uM” value is recorded as 32.8%.
For `CC1CCN(C(=O)C2CCN(CCCc3ccccc3)CC2)CC1.O=C(O)C(=O)O`, the “hERG current change (%, negative = inhibition) at 10uM” value was -62.3%.
The same measure for `COCCCn1c(=O)/c(=C\c2ccccc2OC(F)F)s/c1=C(/C#N)C(=O)NCCOC`: -11.5%; for `CC(N)Cc1cn(Cc2ccccc2)c2ccccc12.Cl` (stereo not shown): -7.76%; for `COc1ccc(C2c3[nH]c4ccccc4c3C[C@H]3C(=O)N(c4ccccc4C(=O)N4CCC[C@H]4C(=O)O)C(=O)N23)cc1` (stereo partly shown): 3.11%.
`CSC[C@H](NC(=O)Cc1c(C)c2cc3c(C)c(C)oc3cc2oc1=O)C(=O)N[C@@H](Cc1ccccc1)C(=O)O`: the “hERG current change (%, negative = inhibition) at 10uM” value was 1.76%.
Regarding `COc1ccc(CNC(=O)c2cc3c(=O)n4cccc(C)c4nc3n(CC3CCCO3)c2=N)cc1` (stereo not shown), the “hERG current change (%, negative = inhibition) at 10uM” value was -77.2%.
With `CCOC(=O)C1CCCN(C(=O)CNC(=O)c2nn(-c3ccc(OC)c(Cl)c3)c(=O)c3ccccc23)C1` (stereo not shown), the “hERG current change (%, negative = inhibition) at 10uM” value is recorded as -5.66%.
For the compound `O=C(O)c1cccc(-n2cccc2/C=N/O)c1`, the “hERG current change (%, negative = inhibition) at 10uM” value was 11.4%.
